Laboratory results reported in the antibiotic and cytotoxicity screens of Wong et al. (2023).
The whole screen tested about 39,000 compounds, of which about 3,300 (8.5%) were called active. The full list was thinned out, with actives kept by preference.

System: HepG2
Assay: cytotoxicity call (relative viability < 0.9)
Conditions: 10 µM

SMILES	cytotoxicity call
CO[C@H]1O[C@H](CO)[C@@H](OC(=O)Nc2cccc(F)c2)[C@@H]2OC(=O)[C@H](Cc3cccc(Br)c3)C/C=C/C[C@@H](Cc3cccc(Br)c3)C(=O)O[C@@H]12	inactive
c1nc(N2CCOCC2)nc(N2CCOCC2)n1	inactive
Cc1noc(C)c1S(=O)(=O)Nc1ccc2c(c1)C(=O)N([C@H](C)CO)C[C@H](C)[C@H](CN(C)C)OCCCC[C@H](C)O2	inactive
CCC(=O)N(C)C[C@@H]1Oc2ncc(C#C[C@@H](C)O)cc2C(=O)N([C@H](C)CO)C[C@@H]1C	inactive
C[C@@H]1CN([C@H](C)CO)C(=O)c2cccc(NC(=O)Nc3ccccc3)c2O[C@H]1CN(C)Cc1ccc(Cl)c(Cl)c1	inactive
C[C@H]1CN([C@@H](C)CO)C(=O)c2cc(Br)cnc2O[C@@H]1CN(C)S(=O)(=O)c1ccccc1	inactive
O=c1[nH]cc(Nc2ccccc2)c(=O)[nH]1	inactive
C[C@@H]1CCCCO[C@@H](CN(C)S(=O)(=O)c2ccc(F)cc2)[C@H](C)CN([C@H](C)CO)C(=O)c2cc(NC(=O)NC3CCCCC3)ccc2O1	active
COc1ccc(S(=O)(=O)N(C)C[C@H]2Oc3ccc(NC(=O)c4ccncc4)cc3C(=O)N([C@@H](C)CO)C[C@@H]2C)cc1	inactive
C[C@@H]1CN([C@@H](C)CO)C(=O)Cc2cc(NC(=O)Nc3cccc4ccccc34)ccc2O[C@@H]1CN(C)S(=O)(=O)c1ccc(Cl)cc1	active
COc1ccc2c(-c3ccc(Cl)cc3)c(C)oc2c1	active
CN(C)CCCNC(=O)C[C@H]1C=C[C@H](NS(=O)(=O)c2ccccc2)[C@H](CO)O1	inactive
C[C@@H]1CN([C@H](C)CO)C(=O)c2cc(C#CC3(O)CCCC3)cnc2O[C@@H]1CN(C)C(=O)CN(C)C	inactive
C[C@H]1CN([C@@H](C)CO)C(=O)c2cccc(NC(=O)Nc3ccccc3)c2O[C@@H]1CN(C)C(=O)Nc1ccc(C(F)(F)F)cc1	inactive
C[C@H]1CN([C@@H](C)CO)C(=O)c2cc(-c3cncnc3)cnc2O[C@H]1CN(C)C(=O)CN1CCOCC1	inactive
COc1ccc2c(c1)OCc1c-2oc2cc(OC)ccc12	inactive
C[C@H](CO)N1C[C@H](C)[C@H](CN(C)S(C)(=O)=O)Oc2c(NS(=O)(=O)c3cn(C)cn3)cccc2C1=O	active
C[C@H]1CN([C@@H](C)CO)C(=O)c2cc(NC(=O)CCCCCC(=O)Nc3ccccc3N)ccc2O[C@H]1CN(C)CC1CCCCC1	active
COc1ccc(NC(=O)N(C)C[C@@H]2Oc3ccc(NC(=O)C4CC4)cc3CC(=O)N([C@@H](C)CO)C[C@H]2C)cc1	inactive
C[C@H](CO)N1C[C@H](C)[C@@H](CN(C)C)Oc2ccc(NS(=O)(=O)c3ccc(Cl)cc3)cc2CC1=O	inactive
COc1ccc(CN(C)C[C@@H]2OCCCC[C@@H](C)Oc3ccc(NC(=O)Nc4ccc5c(c4)OCO5)cc3C(=O)N([C@H](C)CO)C[C@H]2C)cc1	inactive
C[C@H]1CN([C@@H](C)CO)C(=O)Cc2cc(NC(=O)Nc3ccc4c(c3)OCO4)ccc2O[C@@H]1CN(C)Cc1ccc(-c2ccccc2)cc1	active
C[C@@H]1CN([C@@H](C)CO)C(=O)c2cc(NC(=O)Cn3cnnn3)ccc2O[C@H]1CN(C)S(=O)(=O)c1ccc(Cl)cc1	inactive
C=CCOC(=O)[C@@H]1[C@H]2C(=O)O[C@H](c3ccccc3)[C@H](c3ccccc3)N2[C@H](c2ccc(OCCOC(=O)[C@H]3C[C@H]4C(=O)NCC(=O)N4[C@H]3c3ccc(O)cc3)cc2)[C@@]12C(=O)Nc1ccc(I)cc12	inactive

SMILES	cytotoxicity call
CCCNc1nc(=O)c(C)n[nH]1	inactive
C[C@H](CO)N1C[C@H](C)[C@@H](CN(C)C(=O)Nc2ccc(C(F)(F)F)cc2)Oc2ccc(NS(C)(=O)=O)cc2C1=O	inactive
CN1CCN(C(=O)C[C@H]2CC[C@H]3[C@H](COc4ccc(NC(=O)c5cscn5)cc4C(=O)N3C)O2)CC1	inactive
Cc1ccc(=O)n(CC(=O)O)n1	inactive
O=C1CCc2cc(OCCCCc3nnnn3C3CCCCC3)ccc2N1	inactive
CC(=O)OC1CC(OC(C)=O)C2(C)C(CC(=O)C3(C)C2CCC2(C)C(c4ccoc4)OC(=O)C4OC423)C1(C)C (centres undefined)	inactive
COc1ccc(CN(C)C[C@@H]2Oc3c(NC(=O)Nc4ccc(C(F)(F)F)cc4)cccc3C(=O)N([C@@H](C)CO)C[C@H]2C)cc1	active
Cc1ccc(S(=O)(=O)N(C)C[C@@H]2Oc3cc(C#Cc4ccncc4)ccc3S(=O)(=O)N([C@@H](C)CO)C[C@@H]2C)cc1	active
Cc1ccc2c(c1)C(=O)C[C@@H](c1ccc(Cl)cc1Cl)O2	inactive
C[C@H]1CCCCO[C@@H](CN(C)C(=O)Nc2cccc3ccccc23)[C@@H](C)CN([C@@H](C)CO)C(=O)c2cc(NS(=O)(=O)c3cccs3)ccc2O1	inactive
C/C=C/c1ccc2c(c1)O[C@@H](CN(C)C(=O)c1ccc3c(c1)OCO3)[C@H](C)CN([C@H](C)CO)S2(=O)=O	inactive
O=C(C[C@H]1CC[C@@H]2[C@H](COC[C@@H](O)CN2C(=O)Nc2ccc(F)cc2)O1)NCCCN1CCOCC1	inactive
O=C(C[C@H]1CC=CCC[C@H](Cc2ccc(F)cc2)C(=O)OC[C@H](Cc2ccccc2)NC1=O)NCCO	inactive
C[C@](N)(Cc1ccc(O)cc1)C(=O)O	inactive
OC[C@H]1O[C@H](n2cnc3cncnc32)[C@@H](O)[C@@H]1O	active
Cc1noc(C)c1NC(=O)Nc1ccc2c(c1)C(=O)N([C@H](C)CO)C[C@H](C)[C@H](CN(C)Cc1ccc3c(c1)OCO3)OCCCC[C@@H](C)O2	inactive
C[C@@H]1CN([C@H](C)CO)C(=O)c2cc(NS(=O)(=O)c3ccccc3)ccc2O[C@@H](C)CCCCO[C@@H]1CN(C)C(=O)C1CCCCC1	inactive
C[C@H](CO)N1C[C@H](C)[C@H](CN(C)S(=O)(=O)c2cccs2)OCCCC[C@H](C)Oc2ccc(NC(=O)Nc3ccc(F)cc3)cc2C1=O	inactive
C[C@H]1CN([C@@H](C)CO)C(=O)c2cc(NS(C)(=O)=O)ccc2O[C@@H]1CN(C)C(=O)Nc1ccc(C(F)(F)F)cc1	inactive
C[C@@H]1CCCCO[C@@H](CN(C)Cc2ccccc2)[C@H](C)CN([C@H](C)CO)C(=O)c2cc(NC(=O)Nc3ccc(F)cc3)ccc2O1	inactive
NC(=O)C1(N2CCCCC2)CCN(CCCC(=O)c2ccc(F)cc2)CC1	inactive
CCN(CC)CCOC(=O)C1(C2CCCCC2)CCCCC1.Cl	inactive
COCC(=O)N1CC[C@]2(CC(C(=O)NCc3cnc(C)cn3)=NO2)C1	inactive
COc1ccc(S(=O)(=O)Nc2ccc3c(c2)C(=O)N([C@@H](C)CO)C[C@@H](C)[C@H](CN(C)C(=O)C2CCCCC2)OCCCC[C@H](C)O3)cc1	inactive
